Values without a mark were called inactive. This is one part of the list. Calls of active or inactive are those of the source. Unless noted, no stated cut-off is given here; in the data, active means inhibition above about 30%; inactive means the rest.
Legend:
[1] = molecular target: Nuclear receptor coactivator 3 (Homo sapiens) (UniProt Q9Y6Q9); assay: NCOA3 GAL4-fusion reporter inhibition – cell-based, luminescence, quadruplicate, confirmation (AID 588792;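 active means mean inhibition over 43.08%, the solvent-only control mean plus 3 SD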;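 further: 0% = DMSO treated cells and 100% = gossypol at 36 µM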); conditions: HEK293 GAL4-SRC3 luciferase reporter, at 3.6 µM, hits give high values
[2] = system: transactivating tegument protein VP16 (Human herpesvirus 1), Gal4-VP16 luciferase reporter; assay: repression of VP16-driven luciferase reporter – cell-based, luminescence, high throughput, counter-screen for SRC3 inhibitor project (AID 588794); conditions: mammalian cells, at 3.6 µM, hits give high values
[3] = molecular target: Nuclear receptor coactivator 1 (Homo sapiens) (UniProt Q15788); assay: NCOA1 GAL4-fusion reporter inhibition – cell-based, luminescence, quadruplicate, confirmation (AID 588820;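 active means mean inhibition above 46.68%, the untreated control wells mean plus 3 SD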;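 further: 0% = DMSO wells and 100% = gossypol 36 µM treated wells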); conditions: HEK293 GAL4-SRC1 luciferase reporter, at 3.6 µM, hits give high values
[4] = repression of VP16-driven luciferase reporter – cell-based, luminescence, high throughput, counter-screen for SRC1 inhibitor project (AID 588824; in the data active means inhibition above about 25%); conditions: cell-based VP16 transactivation luciferase luminescence; at 3.6 µM; hits give high values
[5] = system: transactivating tegument protein VP16 (Human herpesvirus 1); assay: compounds suppressing VP16-driven luciferase signal – cell-based, luminescence, single concentration, counter-screen for SRC2 inhibitor project (AID 652007; in the data active means inhibition above about 36%); conditions: cell-based VP16 transactivation luciferase reporter, at 8.9 µM, hits give high values
[6] = molecular target: Nuclear receptor coactivator 2 (Homo sapiens) (UniProt Q15596); assay: inhibition of GAL4-SRC2 driven luciferase expression – cell-based, luminescence, HEK293, triplicate, confirmation (AID 652008;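 active means mean inhibition above 46.5%, the solvent-only control mean plus 3 SD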;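 further: 0% = DMSO-treated cells and 100% = Gossypol at 36 µM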); conditions: HEK293 GAL4-SRC2 luciferase reporter, at 8.9 µM, hits give high values
[7] = VP16-driven transactivation reporter suppression – cell-based, luminescence, HEK293, counter-screen for COUP-TFII antagonist project (AID 687007; in the data active means inhibition above about 13%); conditions: HEK293 Gal4-VP16 luciferase reporter, at 8.5 µM, hits give high values
[8] = molecular target: COUP transcription factor 2 (Homo sapiens) (UniProt P24468); assay: retest of COUP-TFII reporter suppressors – cell-based, luciferase reporter, HEK293, triplicate, confirmation (AID 687008;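 active means mean inhibition over three repeats above a set limit taken from the earlier primary screen, cut at about 38% in these data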;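 further: 100% = cells given the luciferase reporter alone without the COUP-TF2 vector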); conditions: HEK293 NGFI-A luciferase reporter, luminescence; at 8.5 µM; hits give high values
COUP transcription factor 2 (Homo sapiens), sequence (P24468 whole entry, looked up): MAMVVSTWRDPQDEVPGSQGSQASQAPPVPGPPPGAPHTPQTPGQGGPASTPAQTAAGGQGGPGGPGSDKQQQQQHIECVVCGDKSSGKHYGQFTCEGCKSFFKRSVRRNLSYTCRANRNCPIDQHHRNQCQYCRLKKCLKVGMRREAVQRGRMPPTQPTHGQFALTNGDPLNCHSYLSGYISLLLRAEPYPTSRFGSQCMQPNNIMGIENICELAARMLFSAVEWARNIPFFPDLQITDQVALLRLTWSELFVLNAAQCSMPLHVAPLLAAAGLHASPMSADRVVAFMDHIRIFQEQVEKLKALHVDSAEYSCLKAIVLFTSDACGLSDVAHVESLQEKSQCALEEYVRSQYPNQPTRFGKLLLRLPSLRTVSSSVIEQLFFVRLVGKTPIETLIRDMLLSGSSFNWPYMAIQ

Nuclear receptor coactivator 2 (Homo sapiens), sequence (Q15596 whole entry, looked up, the tested form may be a part): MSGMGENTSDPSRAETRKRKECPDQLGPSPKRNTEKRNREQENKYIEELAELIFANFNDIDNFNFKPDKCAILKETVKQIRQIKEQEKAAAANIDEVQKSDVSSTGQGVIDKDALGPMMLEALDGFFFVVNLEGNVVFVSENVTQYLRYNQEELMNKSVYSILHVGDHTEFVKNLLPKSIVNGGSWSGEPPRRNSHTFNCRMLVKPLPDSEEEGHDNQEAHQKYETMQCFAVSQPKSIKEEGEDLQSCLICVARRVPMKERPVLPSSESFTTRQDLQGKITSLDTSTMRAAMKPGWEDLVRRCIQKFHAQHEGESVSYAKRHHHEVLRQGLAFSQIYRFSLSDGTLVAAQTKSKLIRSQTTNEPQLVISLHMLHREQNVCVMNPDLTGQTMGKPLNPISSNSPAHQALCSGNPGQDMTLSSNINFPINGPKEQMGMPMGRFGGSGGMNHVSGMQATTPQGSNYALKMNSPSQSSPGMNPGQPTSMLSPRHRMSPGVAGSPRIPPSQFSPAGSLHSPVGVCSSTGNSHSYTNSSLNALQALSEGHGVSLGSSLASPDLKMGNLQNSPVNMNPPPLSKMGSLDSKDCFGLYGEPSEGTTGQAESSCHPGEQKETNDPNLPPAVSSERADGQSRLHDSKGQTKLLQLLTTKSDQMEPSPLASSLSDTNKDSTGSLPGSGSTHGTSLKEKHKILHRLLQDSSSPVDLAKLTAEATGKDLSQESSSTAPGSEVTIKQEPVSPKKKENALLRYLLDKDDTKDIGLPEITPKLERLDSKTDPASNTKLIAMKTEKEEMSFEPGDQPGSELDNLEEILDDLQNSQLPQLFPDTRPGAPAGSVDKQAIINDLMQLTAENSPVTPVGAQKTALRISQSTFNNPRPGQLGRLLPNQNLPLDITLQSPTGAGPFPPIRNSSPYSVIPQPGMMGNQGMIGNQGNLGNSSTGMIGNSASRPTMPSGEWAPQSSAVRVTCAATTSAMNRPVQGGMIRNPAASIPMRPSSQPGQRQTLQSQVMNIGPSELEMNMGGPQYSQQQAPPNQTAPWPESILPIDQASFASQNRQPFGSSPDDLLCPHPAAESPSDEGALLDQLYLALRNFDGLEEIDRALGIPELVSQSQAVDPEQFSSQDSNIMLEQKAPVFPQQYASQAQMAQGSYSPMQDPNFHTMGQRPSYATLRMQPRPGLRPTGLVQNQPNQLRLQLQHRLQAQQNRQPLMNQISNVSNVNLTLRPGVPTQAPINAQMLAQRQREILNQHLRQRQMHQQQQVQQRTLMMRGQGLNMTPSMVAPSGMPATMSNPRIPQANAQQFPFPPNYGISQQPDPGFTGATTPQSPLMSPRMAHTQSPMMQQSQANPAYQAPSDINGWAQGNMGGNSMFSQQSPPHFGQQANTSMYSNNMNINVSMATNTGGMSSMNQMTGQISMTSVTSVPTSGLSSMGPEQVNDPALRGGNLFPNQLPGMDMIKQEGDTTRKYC
Nuclear receptor coactivator 1 (Homo sapiens), sequence (Q15788 whole entry, looked up, the tested form may be a part): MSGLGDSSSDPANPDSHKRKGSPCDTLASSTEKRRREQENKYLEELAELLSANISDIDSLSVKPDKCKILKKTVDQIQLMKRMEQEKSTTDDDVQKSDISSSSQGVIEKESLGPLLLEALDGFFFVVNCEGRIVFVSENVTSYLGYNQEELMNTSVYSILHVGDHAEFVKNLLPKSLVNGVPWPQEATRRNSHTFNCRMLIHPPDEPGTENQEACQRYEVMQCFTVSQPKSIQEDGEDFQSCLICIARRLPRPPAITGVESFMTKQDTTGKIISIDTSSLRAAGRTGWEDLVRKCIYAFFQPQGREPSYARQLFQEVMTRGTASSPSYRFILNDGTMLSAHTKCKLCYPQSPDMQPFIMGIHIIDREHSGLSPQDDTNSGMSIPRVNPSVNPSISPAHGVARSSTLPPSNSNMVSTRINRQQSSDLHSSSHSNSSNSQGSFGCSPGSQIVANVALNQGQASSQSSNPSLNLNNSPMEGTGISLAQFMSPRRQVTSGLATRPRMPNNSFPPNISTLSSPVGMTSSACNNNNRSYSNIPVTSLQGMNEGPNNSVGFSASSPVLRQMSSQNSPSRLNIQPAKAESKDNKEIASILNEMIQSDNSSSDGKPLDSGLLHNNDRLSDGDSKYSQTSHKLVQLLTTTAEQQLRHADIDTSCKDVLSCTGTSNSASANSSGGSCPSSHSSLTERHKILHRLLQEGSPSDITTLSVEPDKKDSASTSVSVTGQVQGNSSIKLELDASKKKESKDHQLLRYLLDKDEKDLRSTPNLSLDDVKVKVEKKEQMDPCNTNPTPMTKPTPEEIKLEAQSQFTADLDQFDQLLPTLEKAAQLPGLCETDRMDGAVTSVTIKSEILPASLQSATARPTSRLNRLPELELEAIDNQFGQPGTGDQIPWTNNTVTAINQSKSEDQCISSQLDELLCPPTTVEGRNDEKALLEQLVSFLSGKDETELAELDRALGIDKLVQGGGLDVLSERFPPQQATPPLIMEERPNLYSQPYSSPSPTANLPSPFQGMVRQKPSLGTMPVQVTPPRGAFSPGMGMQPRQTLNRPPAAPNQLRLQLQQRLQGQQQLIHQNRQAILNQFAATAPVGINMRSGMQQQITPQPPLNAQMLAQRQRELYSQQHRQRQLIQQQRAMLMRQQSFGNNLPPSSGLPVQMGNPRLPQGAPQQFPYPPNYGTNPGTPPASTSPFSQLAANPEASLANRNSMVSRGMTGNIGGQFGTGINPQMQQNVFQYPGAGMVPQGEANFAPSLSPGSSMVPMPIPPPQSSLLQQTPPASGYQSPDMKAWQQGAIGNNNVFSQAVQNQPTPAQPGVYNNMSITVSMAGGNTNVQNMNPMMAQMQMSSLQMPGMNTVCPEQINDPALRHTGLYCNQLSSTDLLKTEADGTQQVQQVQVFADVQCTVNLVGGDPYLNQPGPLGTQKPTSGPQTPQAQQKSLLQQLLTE
Nuclear receptor coactivator 3 (Homo sapiens), sequence (Q9Y6Q9 whole entry, looked up, the tested form may be a part): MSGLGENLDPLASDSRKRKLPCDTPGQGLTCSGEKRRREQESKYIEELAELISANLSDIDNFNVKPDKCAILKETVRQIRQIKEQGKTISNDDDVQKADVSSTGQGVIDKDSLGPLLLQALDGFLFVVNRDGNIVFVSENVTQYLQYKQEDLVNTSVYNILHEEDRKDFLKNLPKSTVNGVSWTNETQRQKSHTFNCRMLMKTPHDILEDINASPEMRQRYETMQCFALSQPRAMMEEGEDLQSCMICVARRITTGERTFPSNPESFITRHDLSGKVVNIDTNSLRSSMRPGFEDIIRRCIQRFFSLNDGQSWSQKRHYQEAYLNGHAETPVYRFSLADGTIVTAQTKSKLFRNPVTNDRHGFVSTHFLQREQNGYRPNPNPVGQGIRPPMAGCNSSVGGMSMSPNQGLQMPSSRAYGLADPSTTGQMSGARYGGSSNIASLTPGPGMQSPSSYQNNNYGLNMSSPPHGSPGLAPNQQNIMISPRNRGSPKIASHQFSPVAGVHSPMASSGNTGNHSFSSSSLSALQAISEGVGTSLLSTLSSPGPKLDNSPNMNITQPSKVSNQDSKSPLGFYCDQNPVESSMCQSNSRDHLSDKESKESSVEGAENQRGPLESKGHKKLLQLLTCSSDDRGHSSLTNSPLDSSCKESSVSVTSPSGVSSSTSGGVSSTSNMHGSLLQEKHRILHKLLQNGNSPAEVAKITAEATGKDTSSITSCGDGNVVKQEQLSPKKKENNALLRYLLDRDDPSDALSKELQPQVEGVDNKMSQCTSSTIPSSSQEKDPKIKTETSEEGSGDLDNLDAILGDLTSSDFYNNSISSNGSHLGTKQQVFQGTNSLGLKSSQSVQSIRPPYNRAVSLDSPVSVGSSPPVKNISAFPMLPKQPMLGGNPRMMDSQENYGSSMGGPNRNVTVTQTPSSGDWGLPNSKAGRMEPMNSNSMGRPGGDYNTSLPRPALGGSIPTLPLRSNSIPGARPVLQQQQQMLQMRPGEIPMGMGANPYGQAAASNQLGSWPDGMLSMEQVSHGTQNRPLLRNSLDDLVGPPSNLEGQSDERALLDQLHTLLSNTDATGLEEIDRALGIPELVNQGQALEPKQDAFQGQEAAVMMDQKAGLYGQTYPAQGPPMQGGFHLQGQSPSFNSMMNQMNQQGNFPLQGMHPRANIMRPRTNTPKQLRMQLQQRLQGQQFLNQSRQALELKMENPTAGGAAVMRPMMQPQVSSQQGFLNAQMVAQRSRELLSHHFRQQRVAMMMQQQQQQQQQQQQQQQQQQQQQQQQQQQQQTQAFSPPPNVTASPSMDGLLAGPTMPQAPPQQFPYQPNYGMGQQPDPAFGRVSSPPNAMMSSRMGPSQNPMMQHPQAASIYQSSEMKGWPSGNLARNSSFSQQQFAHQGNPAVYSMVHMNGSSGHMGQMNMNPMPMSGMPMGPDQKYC

Oc1ccc(N=Nc2ccc3c(c2)OCCO3)c2cccnc12
inhibition [1]: 19.8% | inhibition [2]: -38.3% | inhibition [3]: 4.34% | inhibition [4]: -39.5% | inhibition [5]: -16.8% | inhibition [6]: -7.52%

COc1ccccc1-c1cc2nc(-c3ccccc3)cc(N3CCN(C(=O)c4ccco4)CC3)n2n1
inhibition [1]: 30.4% | inhibition [2]: 48.6% (active) | inhibition [3]: 17.6% | inhibition [4]: 25.1% | inhibition [5]: 62.7% (active) | inhibition [6]: 60.3% (active)

Cc1cc(C(=O)COc2cccnc2[N+](=O)[O-])c(C)n1-c1ccccc1
inhibition [1]: -5.17% | inhibition [2]: -52.9% | inhibition [3]: -11.3% | inhibition [4]: -70.8% | inhibition [5]: -71.7% | inhibition [6]: 68.1% (active)

CC(=O)Nc1nc(-c2ccc3c(c2)CC(C)N3C(=O)C2CC2)c(C)s1 (stereo not drawn)
inhibition [1]: 72.6% (active) | inhibition [2]: 58.6% (active) | inhibition [3]: 50.6% (active) | inhibition [4]: 62.7% (active) | inhibition [5]: -4.55% | inhibition [6]: 41.8%

CCn1c(Oc2ccccc2F)nc2c1c(=O)n(C)c(=O)n2C
inhibition [1]: 63% (active) | inhibition [2]: 51% (active) | inhibition [3]: 64.4% (active) | inhibition [4]: 47.2% (active) | inhibition [5]: -5.89% | inhibition [6]: 48.6% (active)

CC1(Cc2cccc(F)c2)C(=O)Nc2ccc(-c3cccnc3)cc21 (stereo not drawn)
inhibition [1]: 66.8% (active) | inhibition [2]: 49.2% (active) | inhibition [3]: 65% (active) | inhibition [4]: 49% (active) | inhibition [5]: 8.45% | inhibition [6]: 56% (active)

c1cc2[nH]snc2c2nc(C3CC3)nc12
inhibition [1]: 63.9% (active) | inhibition [2]: 18.3% | inhibition [3]: 53.3% (active) | inhibition [4]: 23.3% | inhibition [5]: -12.6% | inhibition [6]: 19%

c1csc(CNc2ncnc3ccc(-c4ccoc4)cc23)c1
inhibition [1]: 62.6% (active) | inhibition [2]: 41.1% (active) | inhibition [3]: 34.6% | inhibition [4]: 37% (active) | inhibition [5]: 5.65% | inhibition [6]: 37.1%

CNc1ccc2ncc(-c3ccc(OC)c(OC)c3)n2n1
inhibition [1]: 80.1% (active) | inhibition [2]: 63.1% (active) | inhibition [3]: 75.4% (active) | inhibition [4]: 60.1% (active) | inhibition [5]: -12.4% | inhibition [6]: 37.3%

CC(=O)c1cccc(-c2csc3ncnc(Sc4nnnn4C)c23)c1
inhibition [1]: 33% | inhibition [2]: 20.4% | inhibition [3]: 6.55% | inhibition [4]: 30.8% (active) | inhibition [5]: 24% | inhibition [6]: 15.9%

CCc1c(C#N)sc(C(N)=O)c1CC
inhibition [1]: 27.8% | inhibition [2]: 20.5% | inhibition [3]: 20.6% | inhibition [4]: 13.2% | inhibition [5]: 8.1% | inhibition [6]: 25.6%

Cc1ccccc1C(=O)N1CCN(c2ccc(NC(=O)c3ccc4c(c3)OCCO4)cc2)CC1
inhibition [1]: 25.7% | inhibition [2]: 43% (active) | inhibition [3]: 32.2% | inhibition [4]: 41.5% (active) | inhibition [5]: 34.3% | inhibition [6]: 45.5%

O=C(CN1C(=O)c2ccccc2S1(=O)=O)N1CCc2ccccc21
inhibition [1]: 60.5% (active) | inhibition [2]: 60.9% (active) | inhibition [3]: 40.8% | inhibition [4]: 65.1% (active) | inhibition [5]: 65.5% (active) | inhibition [6]: 85.9% (active) | inhibition [7]: 65.9% (active) | inhibition [8]: 74.9% (active)

COc1ccc(CC(=O)Nc2cccc(-c3nnc(-c4ccccc4)o3)c2)cc1OC
inhibition [1]: 10.5% | inhibition [2]: 32.9% (active) | inhibition [3]: -12.5% | inhibition [4]: 41.1% (active) | inhibition [5]: 27.1% | inhibition [6]: 68.5% (active)

O=C(CCCN1C(=O)/C(=C/c2ccccc2Cl)SC1=S)NNC(=O)c1ccncc1
inhibition [1]: 14.7% | inhibition [2]: 8.23% | inhibition [3]: 10.8% | inhibition [4]: 10.8% | inhibition [5]: 40.6% (active) | inhibition [6]: 65.4% (active)

O=C(c1cncc(Br)c1)N1CCc2ccccc2C1
inhibition [1]: 46.3% (active) | inhibition [2]: 33.3% (active) | inhibition [3]: 46.3% | inhibition [4]: 29.3% (active) | inhibition [5]: 1.4% | inhibition [6]: 15.9%

COc1cc(SC)ccc1C(=O)Nc1nc(C)cs1
inhibition [1]: 15.6% | inhibition [2]: 15.1% | inhibition [3]: -68.3% | inhibition [4]: 14.8% | inhibition [5]: 50.1% (active) | inhibition [6]: 75.4% (active) | inhibition [7]: 46.4% (active) | inhibition [8]: 69.1% (active)

CC(C)(C)OC(=O)N1Cc2ccccc2C[C@H]1C(=O)NCC(=O)Nc1ccc2c(c1)OCCO2
inhibition [1]: 28.9% | inhibition [2]: 1.92% | inhibition [3]: 5.58% | inhibition [4]: -7.64% | inhibition [5]: -3.02% | inhibition [6]: 52% (active)

Cn1nnnc1Sc1ncnc2scc(-c3cccc(Br)c3)c12
inhibition [1]: 31.4% | inhibition [2]: 43.7% (active) | inhibition [3]: 43.3% | inhibition [4]: 47.5% (active) | inhibition [5]: 9.2% | inhibition [6]: 55.7% (active)
